Drawing on PubChem BioAssay AID493200 (National Center for Advancing Translational Sciences (NCATS), 2011), this text covers Potency for 40 compounds.

Results filed as inconclusive are left out. Entries that show only a call come without a potency. Calls of active or inactive are those of the source. Calls follow the shape of the dose curve; as a rule, active = well fitted activation curve with a large enough effect; inconclusive = small, poorly fitted or top-dose-only effect; inactive = no such curve, though single readings can be large or run the other way.
Potency is read from the fitted curve at half-maximal effect.

A short description of the test: qHTS Assay for Rab9 Promoter Activators: Initial hit validation from the primary screen. As to conditions: Huh7 Rab9 promoter luciferase reporter, 24 h; series mostly up to 46.1 µM. From the text: NIH Chemical Genomics Center [NCGC] NIH Molecular Libraries Probe Production centers Network [MLPCN] MLPCN Grant: MH089537-01 Assay Submitter (PI): Yiannis A. Ioannou NCGC Assay Overview: Niemann Pick Type C (NPC) is a rare neurodegenerative lipidosis that is characterized by lipid storage in the endosomal/lysosomal system. Treatment modalities for this devastating disease are currently non-existent due to the severe obstacles associated with accessing the central nervous system with proteins or genes (Ioannou, 2000). We have developed a new paradigm, termed "Orphan Receptor Bypass Therapy" (ORByT), to address these disorders. This paradigm posits the existence of endogenous "suppressor" proteins whose expression can dramatically improve LSD pathogenesis. The goal is the identification/discovery of small chemical compounds that can modulate the expression of these proteins and provide a new treatment modality for these devastating disorders. One such protein whose overexpression reverses aspects of the NPC phenotype is Rab9. We have developed and optimized a cell based luciferase reporter assay in 1536 well format for the identification of up-regulators of the Rab9 promoter. This assay presents data on the validation of hits from the primary screen.
The Rab9 promoter is cloned in front of the luciferase reporter gene, therefore […] promoter activation results in luciferase expression. Frozen stock of the Rab9 promoter transfected Huh7 cells were obtained from the laboratory of Dr. Yiannis Ioannou (The Mount Sinai School of Medicine, New York, NY). Cells were propagated and maintained at NCGC in medium containing RPMI-1640 supplemented with 10% FBS, 2mM L-glutamine, and 50ug/ml penicillin/streptomycin. Cells were harvested in and plated for assays in OP-MEM I reduced-serum medium supplemented with 10% FBS. The Amplite luciferase reporter gene assay kit was purchased from ABD Bioquest and prepared/stored according to manufacturers recommendations. qHTS Assay Setup: 1.Dispensed 5ul of Huh7 cells stably expressing Rab9-luciferase at a density of 1500 cells per well 1536-well plates. 2.Incubate cells at 37C, 5% CO2, and 95% humidity for 2 hours. 3.Transferred 23nl per well of compound in DMSO solution. 4.Incubated at 37C, 5% CO2, and 95% humidity for 24 hours. 5.Dispensed 3ul per well of Amplite reagent(ABD Bioquest) per well. 6.Incubate at ambient for 10 minutes. 7.Read using the luminescence protocol on the ViewLux plate reader (Perkin Elmer).
(In general: qHTS replaces the single test concentration by a dilution series.)
For the compound `CCC(=O)NC(=S)Nc1ccc(N2CCOCC2)cc1`, the Potency is 39700 nM (active).

On to `CCOC(=O)c1cc2sccc2n1CC(=O)N1CCCc2ccccc21`, for which the Potency entry was “inactive”.

Take `CCN(Cc1nc2cc(Cl)ccc2c(=O)[nH]1)C(=O)C1CC(=O)N(c2cccc3ccccc23)C1` (stereo not given): the Potency entry was “inactive”.

Regarding `O=C(CSc1nnc(-c2ccccn2)o1)Nc1ccccc1Cl`, the Potency was 888 nM (active).

With `CCCCCCC(=O)Nc1ccc(C(=O)N/N=C/c2cccnc2)cc1`, the Potency entry was “inactive”.

As for `Cc1ccccc1NC(=O)Cc1nc(COC(=O)CC(C)c2ccccc2)cs1` (stereo not given), the Potency result is “inactive”.

As to `Cc1nn(CCCC(=O)NCc2ccc(F)cc2)c(C)c1[N+](=O)[O-]`, the Potency result is “inactive”.

As for `CCOC(=O)C1(Cc2cccc(Cl)c2)CCCN(C(=O)CCSC)C1` (stereo not given), the Potency result was “inactive”.

In the case of `COc1cccc(C(C(=O)NC2CCCC2)N(CCC(C)C)C(=O)CCC(=O)Nc2cc(C)on2)c1` (stereo not given), the Potency result is “inactive”.

Take `CCc1cc(C(=O)Nc2ccccc2)cs1`: the Potency was 2810 nM (active).

Take `O=C(CSc1nnc(Cc2cc(=O)[nH]c(=O)[nH]2)n1-c1ccc(Cl)cc1)NC1CCCC1`: the Potency entry was “inactive”.

Consider `C=CCOC(=O)N1CCN(c2cccc(C(F)(F)F)c2)CC1`, for which the Potency entry is “inactive”.

For the compound `O=S(=O)(c1cccs1)N1CCN(c2ncccn2)CC1`, the Potency result is “inactive”.

On to `COc1ccccc1NC(=S)NCc1ccc(Cl)cc1`, for which the Potency entry is “inactive”.

For `O=C(C[N+]1(CC#Cc2ccccc2)CCCCC1)c1ccccc1`, the Potency result was “inactive”.

For `N#C/C(=C\c1ccc[nH]1)C(=O)Nc1ccccc1Cl`, the Potency was 3530 nM (active).

On to `O=CN1CCN(C(=O)c2ccccc2Cl)CC1`, for which the Potency entry was “inactive”.

On to `COCCNC(=O)CN1C(=O)NC(c2ccccc2)(c2ccccc2)C1=O`, for which the Potency entry is “inactive”.

As for `O=C(C1COc2ccccc2O1)N1CCN(S(=O)(=O)c2ccccc2)CC1` (stereo not given), the Potency result is “inactive”.

Turning to `CCOC(=O)c1ccc(NC(=O)Oc2cc(C)c(Cl)cc2C(C)C)cc1`, the Potency entry was “inactive”.

Take `Brc1ccccc1-c1nnc(CSc2nnc3sc4ccccc4n23)o1`: the Potency result is “inactive”.

As for `Cc1cccc(NC(=O)CSc2nc3ccccc3o2)c1`, the Potency entry is “inactive”.

Turning to `CCOc1ccc(CNC(=O)C2CCCN(S(C)(=O)=O)C2)cc1OC` (stereo not given), the Potency entry was “inactive”.

With `Cc1nc2sc(C(=O)OC(C)C)c(N)c2c(C)c1C`, the Potency is 15800 nM (active).

With `CCOc1cc(C2C(C#N)=C(N)Oc3n[nH]c(C)c32)ccc1OCCN1CCOCC1` (stereo not given), the Potency entry is “inactive”.

As to `CN(C)/C=N/c1c(C#N)cnn1-c1nc2ccccc2s1`, the Potency result was “inactive”.

On to `Cn1c(CCN2CCN(c3ccccc3)CC2)nc2cc(NC(=O)c3ccco3)ccc21`, for which the Potency result is “inactive”.

Turning to `Cc1ccccc1NC(=O)CSc1ccc(-c2cccnc2)nn1`, the Potency result was “inactive”.

With `O=C(Nc1nc2ccc(F)cc2s1)c1ccc(N2CCCC2=O)cc1`, the Potency is 199 nM (active).

As to `O=C(NC1CCCC1)C(c1ccc(F)cc1)N(C(=O)c1csnn1)c1ccccc1` (stereo not given), the Potency entry was “inactive”.

On to `Cc1ccc(N=Cc2sc(O)c3ccccc23)c(C)c1`, for which the Potency is 2230 nM (active).

For `Nc1ccc(C(=O)Nc2ccccc2N)cc1`, the Potency was 15800 nM (active).

As for `COC(=O)c1ccc(NC(=O)c2ccc3nc(C)sc3c2)cc1`, the Potency was 560 nM (active).

Take `Cc1ccc(NC(=O)NC(=O)c2ccccc2)cc1F`: the Potency was 445 nM (active).

With `CC(C)(C)NC(=S)NNC(=O)c1ccc2ncccc2c1`, the Potency was 1770 nM (active).

On to `S=C1NCN(CCc2ccccc2)CN1Cc1ccccc1`, for which the Potency entry is “inactive”.

Consider `CCCCn1c(CCNC(=O)c2cccs2)nc2ccccc21`, for which the Potency entry is “inactive”.

On to `C=CCc1ccc(OCCOCCNCCOC)c(OC)c1`, for which the Potency entry was “inactive”.

On to `O=C(Nc1ccc(-c2nc3cccnc3s2)cc1)c1ccc(Cl)nc1`, for which the Potency was 888 nM (active).

Take `CC(=O)[C@@H]1[C@@H](C(=O)c2ccc(C)cc2)[C@]2(C(=O)Nc3ccccc32)[C@H]2C=Cc3cc(F)ccc3N12`: the Potency result was “inactive”.
